# Assay outcomes as filed in PubChem BioAssay.
# KB-3-1 tox – KB-3-1 parental cell cytotoxicity; KB-3-1 viability, CellTiter-Glo ATP luminescence, 72 h; Potency, µM (top dose mostly 46.1 µM), usual class: cytotoxic; 400,000 tested, 1.4% active; AID 1347075; further: on the % scale 0 is the no-effect control and ±100 the full control effect; nearly all actives have a fitted effect of over 60% in size
#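 KB-3-1 parental drug-naive adenocarcinoma cells in DMEM/10% FBS, incubated 72 h at 37 C with pin-transferred compounds across a concentration series. Viability by CellTiter-Glo luminescence; concentration-response curves fitted after normalization.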
# KB-V1 MDR tox – KB-V1 MDR subline cytotoxicity. KB-V1 MDR cells viability, CellTiter-Glo, 72 h. Potency, µM (highest dose often 46.1 µM), actives largely listed as cytotoxic. 400,000 tested, 3.4% active. AID 1347076; further: on the % scale 0 is the no-effect control and ±100 the full control effect; nearly all actives have a fitted effect of over 60% in size
#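 KB-V1, DMEM (no phenol red) + 10% FBS; cpd pin-transferred, titration series; 72 h, 37 degrees C; CellTiter-Glo, luminescence. Data normalized, curve-fit.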
# ELG1 DNA repair – blocks ELG1-dependent DNA repair in HEK293T cells | 330,000 tested, 2.3% active | Potency, µM (top dose mostly 46.1 µM), without a hit: at the highest dose activity change, negative = inhibition, hits mostly inhibitors | HEK293T ELG1-luciferase reporter, luminescence, 16 h; DNA damage induced by 5-fluorouridine; further: on the % scale 0 is the no-effect control and ±100 the full control effect; nearly all actives have a fitted effect of over 55% in size
#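 Cells (2,000 per well) received 5-fluorouridine plus test compound or DMSO and were incubated 16 hr at 37 °C, 5% CO2. Luciferase activity was read by luminescence 30 min after ONE-Glo addition; signal suppression marked inhibition of damage-induced ELG1 function.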
# MCF10A rereplic – induces DNA re-replication in MCF 10a normal breast cells | Potency, µM (highest dose often 46.1 µM), for the others: at the top dose activity, positive = re-replication, usual class: activators | AID 624296 | MCF 10A DNA re-replication, Hoechst nuclear intensity, 48 h | 350,000 tested, 2.9% active; further: % of control where 0% means no effect; nearly all actives have a fitted effect of over 50% in size
# SW480 rerep – DNA re-replication induction in SW480 cells. SW480 DNA re-replication, Hoechst DNA content imaging, 48 h. AID 624297. 340,000 tested, 1.8% active. Potency, µM (doses to about 46.1 µM), for inactives: at the top dose re-replication activation, actives largely listed as activators; further: % of control where 0% means no effect; nearly all actives have a fitted effect of over 55% in size
#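 Compounds, transferred as 23 nL by pin tool, were incubated with cells for 48 hr; DNA content per nucleus was then quantified by Hoechst staining and fluorescence plate imaging.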
# * hit, by the source's call; i = inactive; ? = inconclusive; . = no result shown. Compounds with a hit are over-represented: about 8.2% of the library has one in this group of screens. The call rests on the fitted dose curve; in most records, active means well fitted curve in the direction sought with a large enough effect; inconclusive means small, poorly fitted or top-dose-only effect, or another doubt; inactive means no such curve, though single readings can be large; an effect the other way counts as inactive or inconclusive. Potency means the concentration at half of the fitted maximal effect.
SMILES,KB-3-1 tox,KB-V1 MDR tox,ELG1 DNA repair,MCF10A rereplic,SW480 rerep
O=C(N/N=C/c1cccc([N+](=O)[O-])c1)c1cc[n+](CCO)cc1,i,i,-13%,0%,-11%
CCOC(=O)N1CCN(C(=O)c2ccccc2-c2ccccc2)CC1,4.6µM*,4.6µM*,?,8.2µM*,10µM*
COc1cccc(CN(Cc2ccco2)S(=O)(=O)c2ccc(S(=O)(=O)NCc3ccccc3)cc2)c1OC,i,i,12µM*,4%,-1%
COc1ccc(NC(=O)N(C)C[C@H]2Oc3c(NC(=O)Nc4ccc(C(F)(F)F)cc4)cccc3C(=O)N([C@H](C)CO)C[C@@H]2C)cc1,?,i,?,?,-5%
CC(=O)c1ccc(NC(=O)Cn2nc(C(F)(F)F)c3c2CCC3)cc1,i,i,.,.,.
COc1ccc(C(C[N+](=O)[O-])c2c(C)cc3ccccn23)cc1 (stereo not drawn),i,i,-10%,21µM*,?
COc1ccc(C2C=C(c3ccccc3)Nc3nc(NC(=O)/C=C/c4ccccc4OC)nn32)cc1 (stereo not drawn),i,i,.,.,.
CNC1CCc2cc(OC)c(OC)c(OC)c2-c2ccc(OC)c(=O)cc21 (stereo not drawn),.,.,.,0.075µM*,0.12µM*
O=c1cc2oc3cc(O)c(O)cc3c(-c3ccccc3[N+](=O)[O-])c-2cc1O,i,?,21µM*,27%,29%
O=C(NCCC1=CCCCC1)C(=O)NCC(c1ccco1)N1CCN(c2ccccc2)CC1 (stereo not drawn),i,?,-2%,?,?
Cc1cc(C)c(C)c(S(=O)(=O)N2CCC(C(=O)N(C)Cc3nc4ccccc4c(=O)[nH]3)CC2)c1C,i,23µM*,.,24%,9%
O=C(c1cccs1)N1N=C(c2ccccc2)CC1c1ccc(O)cc1 (stereo not drawn),i,13µM*,2%,?,5%
COc1cc2nc(Nc3ccc(C)c(C)c3)nc(N)c2cc1OC,i,i,-3%,?,?
CCSc1nnc(NC(=O)C(NC(=O)c2ccc(Cl)cc2)C(C)C)s1 (stereo not drawn),i,12µM*,-1%,2%,-2%
Cn1c(=O)c2c(ncn2CC(=O)OCC(=O)c2ccc(Br)cc2)n(C)c1=O,i,i,.,.,.
Cc1noc(C)c1S(=O)(=O)NC(=O)C1(C)CCN1C(=O)Cc1ccc(Cl)cc1Cl (stereo not drawn),i,i,.,.,.
CCOC(=O)c1ccc(NC(=O)CSc2nc(=O)n3cccc(C)c3n2)cc1,i,?,-16%,8%,0%
COc1ccc(/C=C/C(=O)OCC(=O)N2c3ccccc3CC2C)cc1 (stereo not drawn),i,i,.,.,.
COc1cc(C(=O)NCC(c2cccs2)N(C)C)cc(Cl)c1OC(C)C (stereo not drawn),i,7.3µM*,?,?,?
COc1ccccc1N1CCN(S(=O)(=O)c2cccs2)CC1,i,i,?,20%,-4%
Clc1ccc(-c2csc(Nc3ccccc3)[n+]2Cc2ccco2)c(Cl)c1,?,?,?,?,-18%
COc1ccccc1NC(=O)/C(=C/c1cccc([N+](=O)[O-])c1)c1ccccc1,i,5.8µM*,?,?,12%
Cc1ccccc1CCNC(=O)c1ccc(Cl)c(S(=O)(=O)N2CC(C)OC(C)C2)c1 (stereo not drawn),5.2µM*,1.8µM*,?,?,7%
CS(=O)(=O)c1ccc2nc(NC(=O)c3ccccc3Br)sc2c1,i,i,?,-11%,-6%
CCc1cccc(C)c1NC(=O)CSc1n[nH]c(-c2ccccc2)n1,i,i,.,.,.
SMILES,KB-3-1 tox,KB-V1 MDR tox,ELG1 DNA repair,MCF10A rereplic,SW480 rerep
O=C(Nc1nc2ccccc2n1CCN1CCOCC1)c1ccccc1,i,i,?,0%,-1%
COc1ccc(/C=N/NC(=O)c2cccc(COCC(F)(F)C(F)F)c2)cc1,i,23µM*,0%,12%,-80%
Cc1ccc(Oc2nnc(-c3ccc(C)cc3)c3ccccc23)cc1,?,18µM*,?,-2%,-1%
CC(=O)Nc1ccc(C(=O)OCC(=O)N(Cc2ccccc2)C(C)(C)C)cc1,i,15µM*,0%,4%,-13%
CCOc1ccc(-c2nc(N)ncc2-c2ccc(Cl)cc2)c(O)c1,i,i,-33%,?,-30%
CC(C)(C)c1ccc(-c2nnc(-c3ccccc3NC(=O)c3cccc(C(F)(F)F)c3)o2)cc1,i,?,.,.,.
O=C(NNC(=O)c1nc2ccccc2[nH]1)OCc1ccccc1,i,?,15%,-40%,-2%
CCOC(=O)c1c(-c2ccc(OC)cc2)csc1NC(=O)CSc1ccccc1,?,i,-13%,7.3µM*,8%
O=C(Cn1c(=O)n(CC2CCC(C(=O)NCCc3ccccc3)CC2)c(=O)c2ccccc21)Nc1ccccc1 (stereo not drawn),i,i,.,.,.
CCN(C(=O)COC(=O)c1nc(Cl)ccc1Cl)c1c(N)n(Cc2ccccc2)c(=O)[nH]c1=O,?,i,.,1%,-2%
CCN1CCN(C(=O)c2cc(COc3ccc(F)cc3F)on2)[C@@H](C)C1=O,?,i,?,27%,2%
COc1ccc2[nH]c(=O)c(CN(Cc3cccs3)S(=O)(=O)c3cccc4nsnc34)cc2c1,?,?,1.3µM*,?,?
CCOc1ccc(S(=O)(=O)N(CC)CC)cc1NC(=O)CSCc1c(C)noc1C,i,7.3µM*,-19%,-1%,4%
COc1cc(C(=O)Nc2cccc(NC(=O)c3cccs3)c2)cc(OC)c1OC,i,i,8.2µM*,0%,?
CNC(=S)N(Cc1cccs1)Cc1cc2cc(OC)ccc2[nH]c1=O,i,?,?,3%,.
O=C(NCCc1nc2ccccc2n1CCO)C1CCCCC1,?,i,.,.,.
Cc1cc(NC(=O)CSc2nc3c(C)ccc(C)c3cc2C#N)no1,i,i,0%,0%,4%
